Screening results deposited in PubChem by several laboratories.
HSF-1 act: increases HSF-1 driven luciferase reporter signal; NIH3T3-HGL HSF-1 luciferase reporter, MG132, 8 h; 100% = twice DMSO control signal; actives 1.7% (n = 300,000); activation, % at 9 µM; AID 504408;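 active = mean replicate activation of at least 50% with a set share of replicates each reaching 50%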;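 note: 0% = median of the neutral control wells and 100% = twice that signal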
TROY NFkB inh: inhibitors of TROY-dependent NF-kB signaling. Q293 LMP1-TROYcd NF-kB luciferase reporter, 4 h. inhibition, % at 10 µM. actives 0.98% (n = 360,000). AID 1347056;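 active = compounds whose plate-normalised and pattern-corrected inhibition of the luciferase reporter signal at the single screening dose is 50% or more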
HSF1 inh: HSF1 inhibition | NIH3T3-HGL HSE-luciferase, MG132-induced, luminescence 8 h; stronger effect = lower value | activity change, negative = inhibition, % at 7.5 µM (by protocol) | actives 0.77% (n = 300,000);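 active = more than half of replicate wells show activity change below -50%, luminescence cut by over half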;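 note: luciferase reports HSF-1 transcriptional activity via heat shock element; 0% = median of DMSO wells and -100% = zero luminescence signal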
HSP90 refold inh: HSP90 refolding inhibition in rabbit reticulocyte lysate; luciferase refolding luminescence, 3 h; inhibition, % at 5.6 µM; actives 0.91% (n = 290,000); AID 1789;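 active = inhibition above the screen-wide mean plus 3 SD, computed separately per campaign, cut at about 16% in these data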;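 note: 0% = DMSO wells and 100% = 60 µM geldanamycin wells; inhibitors lower the luminescence because luciferase stays unfolded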
TWEAK Fn14 block: blocks TWEAK-Fn14 interaction in a reporter cell assay; actives 2% (n = 360,000); TWEAK-stimulated Fn14 reporter cells, luciferase luminescence, 8 h; AID 1159606; inhibition, % at 10 µM; in the data active = inhibition above about 50%
EBV LMP1 NFkB: reduces LMP1-driven NF-kappaB luciferase signal | actives 0.69% (n = 350,000) | AID 504558 | LMP1-induced NF-kappaB luciferase reporter cells, luminescence | inhibition, % at 12.5 µM; in the data active = inhibition above about 41%;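 note: 0% = neutral control wells and 100% = reference inhibitor control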
Numbers without * were called inactive; i = inactive; . = no result shown; ! = a repeat was not active. The list is not random: actives were taken first. Their share in the collection is about 4.7%.

SMILES	HSF-1 act	TROY NFkB inh	HSF1 inh	HSP90 refold inh	TWEAK Fn14 block	EBV LMP1 NFkB
O=[N+]([O-])c1cc([N+](=O)[O-])c2oc(-c3ccccc3)c(Br)c2c1O	6	69*	-4	-6	36	2
Cc1cccc(/C=N\NC(=O)c2ccc(Cl)cc2)c1O	259*	-32	209	3	-12	19
CC[C@H](C)[C@@H](CO)NC(=O)[C@H]1O[C@@H](n2ccc(=O)[nH]c2=O)[C@H](O)[C@@H]1O	.	19	.	.	-16	.
CC1=C(C(=O)N2CCOCC2)CC(CC(=O)NC2CCCCC2)C(=O)N1Cc1ccc(F)cc1 (stereo not given)	.	-6	.	.	11	3
O=C(C1=C[C@@H](c2ccc(Br)cc2)C[C@@H](OCc2ccc(CO)cc2)O1)N1CCN(Cc2ccc3c(c2)OCO3)CC1	12	9	2	17*	25	12
O=C1C=C(Nc2ccc(O)cc2)C(=O)c2ccccc21	64*	-23	58	11	10	3
O=C1NC(=S)S/C1=C/c1ccc(OC(=O)c2ccco2)cc1	55*	3	19	-4	1	-7
CSc1ccc(Cn2c(C)c(C(=O)NCc3ccco3)sc2=O)cc1	.	15	.	.	0	.
CCOC(=O)c1c(NC(=O)/C=C\C(=O)O)sc(C)c1-c1ccccc1	-3	12	-5	3	16	-4
CC(C)[C@H](NC(=O)c1ccc(Cl)cc1)C(=O)Nc1cccc(S(=O)(=O)N2CCOCC2)c1	.	-19	.	.	7	1
COc1ccc(C(=O)Nc2nnc(Cc3ccc(OC)c(OC)c3)s2)c(OC)c1	2	-15	4	6	82*	-6
CCc1sc(C(=O)Nc2ccc(OC)c(S(=O)(=O)N3CCOCC3)c2)cc1C	.	-4	.	.	1	13
CC1(C(=O)NS(=O)(=O)Cc2cccc(Cl)c2)CCN1C(=O)C/C=C/c1ccccc1 (stereo not given)	.	-36	.	.	-3	.
O=C(Nc1ccc2c(c1)OCO2)c1cc(C2CCCCN2S(=O)(=O)c2cccs2)on1 (stereo not given)	.	-14	.	.	-13	.
COc1ccc(C(=O)Nc2ccccc2C(=O)Nc2ccc(C(=O)O)cc2)cc1	23	1	1	1	81*	5
CC1(C)CC(CCN)(Cc2ccccc2Cl)CCO1 (stereo not given)	60*	23	15	-4	-40	-8
C/C(Cl)=C\Cn1c(NCCc2ccccc2)nc2c1c(=O)n(C)c(=O)n2C	-11	50*	-15	1	54*	31
Cc1cccc(C)c1-n1nnnc1C1(C)CCC(=O)N1Cc1cccs1 (stereo not given)	.	3	.	.	8	.
CC1CCCC(NC(=O)CCNC(=O)c2ccc([N+](=O)[O-])cc2)C1C (stereo not given)	1	-20	-3	-1	76*	0
COC(=O)NC(=C(Cl)Cl)S(=O)(=O)c1ccccc1	.	0	.	5	69*	-137
CCCCCCCCCCCCCCCC[n+]1cccc(C(=O)N(CC)CC)c1	-25	57*!	-9	1	-15	4
C[C@@H]1CN([C@H](C)CO)C(=O)CCCn2nncc2CO[C@@H]1CN(C)S(=O)(=O)c1ccc(F)cc1	.	3	.	.	-9	8
O=C(O)c1ccccc1C(=O)Nc1ccccc1	-13	1	4	-2	3	-3
O=C(CCN1CCc2ccccc2CC1)c1ccc2c(c1)OCCO2	82*	12	55	1	1	13
O=[N+]([O-])c1ccc(O)c2ncccc12	-61	-15	-55*	3	26	33
SMILES	HSF-1 act	TROY NFkB inh	HSF1 inh	HSP90 refold inh	TWEAK Fn14 block	EBV LMP1 NFkB
COc1cc(/C=N/NC(=O)c2ccccc2)ccc1O	17	-27	2	-1	-3	2
O=C(OCc1cn([C@H]2CN(C(=O)C3CCCCC3)[C@@H](c3ccc(Cl)cc3)C[C@@H]2O)nn1)c1ccccc1	.	9	.	.	4	-1
COc1cc(C(=O)N(C)C2CCCCC2)cc(OC)c1OC	.	-2	.	.	-14	6
COc1ccc(C2C(C#N)=C(N)N(N(C)C)C3=C2C(=O)CC(C)(C)C3)cc1OC (stereo not given)	20	-32	2	3	-16	-5
COc1ccc(CNc2nc3c(c(=O)[nH]c(=O)n3C)n2Cc2ccccc2C)cc1	-79	-19	-69*	-1	-12	4
CC(=O)c1ccc(NC(=O)/C(Cl)=C/c2ccccc2)cc1	16	71*	-13	10	40	-26
C[C@H](O)[C@@H]1CN2CCc3c([nH]c4ccccc34)[C@@H]2C[C@@H]1N(C)C(=O)Nc1cccc2ccccc12	.	28	.	.	34	.
NNC(=O)c1[nH]c2ccc([N+](=O)[O-])cc2c1-c1ccccc1	0	22	-7	4	-7	-3
Cc1sc(NC(=O)c2cccc([N+](=O)[O-])c2)c(C(N)=O)c1-c1ccc(C(C)(C)C)cc1	-37	69*	-27	7	64*	15
COc1ccccc1CNCC(c1ccccc1)c1ccccc1	61*	-18	25	-4	8	3
Cc1nn(-c2ccccc2)c(C)c1/C=N/NC(=O)c1cc(-c2cccs2)[nH]n1	-32	4	-18	2	35	-19
O=C1c2ccccc2C(=O)N1CCOc1ccccc1Cl	71*	-49	31	-2	-20	-27
CCc1ccc(NC(=O)CSc2nc3n[nH]c(C)c3c(=N)n2-c2cccc(OC)c2)cc1	69*	20	40	2	26	25
CC(=O)Oc1ccc(C(=O)Cc2ccccn2)c(O)c1	1	13	-1	0	1	5
S=C(NCc1ccco1)Nc1ccc(Br)cc1Cl	199*	-41	167	-6	-22	-15
COc1cccc(NC(=O)c2csc3c2CCCC3)c1	27	-27	24	-3	-18	-37
O=C(Cc1ccc(Cl)cc1)c1ccc(O)cc1	52*	-53	22	-3	-29	-21
CCC(C)NC(=O)c1cc2cc3ccc(OC)cc3nc2o1 (stereo not given)	63*	-56	27	2	-45	-17
O=C(CCC(=O)NNC(=O)Nc1cccc(Cl)c1)NCc1ccccc1	8	-4	-9	1	-23	42*
O=C(O)c1cccc(S(=O)(=O)Nc2ccc(OCc3ccccc3)cc2)c1	-4	3	2	-4	3	0
Cn1c(C(=O)OCC(=O)NCCc2ccccc2)cc2sccc21	1	-4	-1	-2	53*	-4
Cn1cc(CNC(=O)c2sc3cccc(Cl)c3c2Cl)cn1	90*	-6	57	2	0	12
CCCc1nc(SCC(=O)N2CCC(Cc3ccccc3)CC2)c2c(=O)n(C)c(=O)n(C)c2n1	5	83*	3	1	61*	11
O=C(N/N=C/c1cc(Br)c(O)c(Br)c1O)c1cccnc1	39	-2	3	1	-5	5
COc1ccc(-c2ccc(NC(=O)c3ccco3)cc2)nn1	-18	43	-28	.	77*	57*
CCOC(=O)C1=C(C)OC(N)=C(C#N)C1c1ccsc1 (stereo not given)	9	-2	3	0	7	3
Cc1cc2nc(-c3ccc(SCC(=O)Nc4ccc(S(=O)(=O)N5CCCC5)cc4)nc3)[nH]c2cc1C	37	-35	26	-5	-29	-31
